# Test results as given in the supplement of paper PMC8728848.
# The entries come from a sample that favours the strongest signals as a whole.
# B1: Langerin K299A/K313A (Homo sapiens), Q9UJ71 (protein)
# chain: STLNAQIPELKSDLEKASALNTKIRALQGSLENMSKLLKRQNDILQVVSQGWKYFKGNFYYFSLIPKTWYSAEQFCVSRNSHLTSVTSESEQEFLYKTAGGLIYWIGLTKAGMEGDWSWVDDTPFNKVQSARFWIPGEPNNAGNNEHCGNIAAPSLQAWNDAPCDATFLFICKRPYVPSEP
# Columns and labels:
# Experiment in all cases: glycan array binding signal (z-score within array); higher = stronger binding
# Conditions in all cases: glycan notation: IUPAC condensed, linker removed
# [1] = target: GalNAc(a1-3)GalNAc(b1-3)Gal(a1-4)Gal(b1-4)Glc
# Summary of the method: (§1)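 The binding signal is a Z-score computed within each array. Data were drawn from 3228 arrays in the Consortium for Functional Glycomics database, restricted to those with a known protein sequence. Scores were averaged over arrays of the same protein sequence at different concentrations or buffers, and over linkers, and negative values can be taken as non-binding.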
# [2] = target: GalNAc(b1-3)Gal(a1-6)Gal(b1-4)Glc
# Summary of the method: as §1
# [3] = target: GalNAc3S(b1-4)[Fuc(a1-3)]GlcNAc
# Summary of the method: as §1
# Glc(a1-4)Glc = target: Glc(a1-4)Glc
# Summary of the method: as §1
# GlcA(b1-3)Gal = target: GlcA(b1-3)Gal
# Summary of the method: as §1
# [4] = target: GlcNAc(b1-2)Gal(b1-3)GalNAc
# Summary of the method: as §1
# [5] = target: GlcNAc(b1-3)Gal(b1-4)GlcNAc(b1-2)Man(a1-3)[GlcNAc(b1-3)Gal(b1-4)GlcNAc(b1-2)Man(a1-6)]Man(b1-4)GlcNAc(b1-4)GlcNAc
# Summary of the method: as §1
# [6] = target: GlcNAc(b1-3)Gal(b1-4)GlcNAc(b1-2)[GlcNAc(b1-3)Gal(b1-4)GlcNAc(b1-6)]Man(a1-6)[GlcNAc(b1-3)Gal(b1-4)GlcNAc(b1-2)Man(a1-3)]Man(b1-4)GlcNAc(b1-4)GlcNAc
# Summary of the method: as §1
# [7] = target: GlcNAc(b1-3)Gal(b1-4)GlcNAc(b1-3)Gal(b1-4)GlcNAc(b1-2)Man(a1-3)[GlcNAc(b1-3)Gal(b1-4)GlcNAc(b1-3)Gal(b1-4)GlcNAc(b1-2)Man(a1-6)]Man(b1-4)GlcNAc(b1-4)GlcNAc
# Summary of the method: as §1
# [8] = target: GlcNAc(b1-3)Gal(b1-4)GlcNAc(b1-3)Gal(b1-4)GlcNAc(b1-3)Gal(b1-4)GlcNAc(b1-2)Man(a1-3)[GlcNAc(b1-3)Gal(b1-4)GlcNAc(b1-3)Gal(b1-4)GlcNAc(b1-3)Gal(b1-4)GlcNAc(b1-2)Man(a1-6)]Man(b1-4)GlcNAc(b1-4)[Fuc(a1-6)]GlcNAc
# Summary of the method: as §1
# [9] = target: GlcNAc(b1-3)Gal(b1-4)GlcNAc(b1-3)Gal(b1-4)GlcNAc(b1-3)Gal(b1-4)GlcNAc(b1-3)Gal(b1-4)GlcNAc(b1-2)Man(a1-3)[GlcNAc(b1-3)Gal(b1-4)GlcNAc(b1-3)Gal(b1-4)GlcNAc(b1-3)Gal(b1-4)GlcNAc(b1-3)Gal(b1-4)GlcNAc(b1-2)Man(a1-6)]Man(b1-4)GlcNAc(b1-4)GlcNAc
# Summary of the method: as §1
# [10] = target: GlcNAc(b1-3)Gal(b1-4)GlcNAc(b1-6)[GlcNAc(b1-3)Gal(b1-3)]GalNAc
# Summary of the method: as §1
# [11] = target: GlcNAc(b1-4)Gal(b1-4)GlcNAc
# Summary of the method: as §1
# Kdn(a2-6)Gal(b1-4)GlcNAc = target: Kdn(a2-6)Gal(b1-4)GlcNAc
# Summary of the method: as §1
# Man(a1-2)Man(a1-3)Man = target: Man(a1-2)Man(a1-3)Man
# Summary of the method: as §1
# [12] = target: Man(a1-3)[Man(a1-6)]Man(a1-6)[Man(a1-3)]Man(b1-4)GlcNAc(b1-4)GlcNAc
# Summary of the method: as §1
# [13] = target: Neu5Ac(a2-3)Gal(b1-3)GlcNAc6S
# Summary of the method: as §1
# [14] = target: Neu5Ac(a2-3)Gal(b1-4)GlcNAc(b1-3)Gal(b1-4)GlcNAc(b1-3)Gal(b1-4)GlcNAc
# Summary of the method: as §1
# [15] = target: Neu5Ac(a2-3)Gal(b1-4)[Fuc(a1-3)]GlcNAc(b1-3)GalNAc
# Summary of the method: as §1
# [16] = target: Neu5Ac(a2-3)Gal(b1-4)[Fuc(a1-3)]GlcNAc6S
# Summary of the method: as §1
# [17] = target: Neu5Ac(a2-3)[GalNAc(b1-4)]Gal(b1-4)GlcNAc
# Summary of the method: as §1
# [18] = target: Neu5Ac(a2-3)[GalNAc(b1-4)]Gal(b1-4)GlcNAc(b1-3)GalNAc
# Summary of the method: as §1
# Neu5Ac(a2-6)Gal = target: Neu5Ac(a2-6)Gal
# Summary of the method: as §1
# [19] = target: Neu5Ac(a2-6)Gal(b1-3)GlcNAc(b1-3)[Gal(b1-4)GlcNAc(b1-6)]Gal(b1-4)Glc
# Summary of the method: as §1
# [20] = target: Neu5Ac(a2-6)Gal(b1-4)GlcNAc(b1-2)Man(a1-3)[Neu5Ac(a2-6)Gal(b1-4)GlcNAc(b1-2)Man(a1-6)]Man(b1-4)GlcNAc(b1-4)[Fuc(a1-6)]GlcNAc
# Summary of the method: as §1
# Neu5Ac(a2-6)GalNAc = target: Neu5Ac(a2-6)GalNAc
# Summary of the method: as §1
# Neu5Ac(b2-6)GalNAc = target: Neu5Ac(b2-6)GalNAc
# Summary of the method: as §1
binder,measurement,setting,value
B1,glycan array binding signal (z-score),[1],0.162
same,glycan array binding signal (z-score),[2],0.155
same,glycan array binding signal (z-score),[3],-1
same,glycan array binding signal (z-score),Glc(a1-4)Glc,-0.103
same,glycan array binding signal (z-score),GlcA(b1-3)Gal,-0.832
same,glycan array binding signal (z-score),[4],0.486
same,glycan array binding signal (z-score),[5],0.619
same,glycan array binding signal (z-score),[6],3.64
same,glycan array binding signal (z-score),[7],0.828
same,glycan array binding signal (z-score),[8],5.83
same,glycan array binding signal (z-score),[9],2.75
same,glycan array binding signal (z-score),[10],-0.82
same,glycan array binding signal (z-score),[11],-0.886
same,glycan array binding signal (z-score),Kdn(a2-6)Gal(b1-4)GlcNAc,0.407
same,glycan array binding signal (z-score),Man(a1-2)Man(a1-3)Man,-1.07
same,glycan array binding signal (z-score),[12],-0.582
same,glycan array binding signal (z-score),[13],-0.784
same,glycan array binding signal (z-score),[14],0.361
same,glycan array binding signal (z-score),[15],3.01
same,glycan array binding signal (z-score),[16],0.192
same,glycan array binding signal (z-score),[17],-0.463
same,glycan array binding signal (z-score),[18],0.982
same,glycan array binding signal (z-score),Neu5Ac(a2-6)Gal,0.01
same,glycan array binding signal (z-score),[19],0.329
same,glycan array binding signal (z-score),[20],3.07
same,glycan array binding signal (z-score),Neu5Ac(a2-6)GalNAc,-0.621
same,glycan array binding signal (z-score),Neu5Ac(b2-6)GalNAc,-0.61
